# Assay results from PubChem BioAssay (NCI).
# About 79,000 compounds went through this panel and 15% of them were active in at least one assay; those are over-represented in the sample as a whole. Unmarked numbers belong to inactive results. Activity calls are given as the source filed them. Rule as the data show it: active = growth inhibition above about 70%; inactive = the rest.
# Assay: NCI Yeast Anticancer Drug Screen. Data for the cln2 rad14 strain (AID 165);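 also: 0% = growth equal to vehicle treated cultures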
# Settings: S. cerevisiae cln2 rad14 strain, at 50.0 µM (retest, dose inferred, filed as 5.0), hits give high values
# Procedure, shortened: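 Compounds are applied to the cln2 rad14 yeast strain, and growth is then compared with that of vehicle-treated cultures to give inhibition.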
row,Structure (SMILES),growth inhibition
1,O=[N+]([O-])c1cccc(S(=O)(=O)N/N=C/c2cc(I)cc([N+](=O)[O-])c2O)c1,2%
2,COc1cc(N=Nc2cccc(S(N)(=O)=O)c2)c2ccccc2c1N,98% (active)
3,O=S(=O)(c1ccc(O)cc1)c1ccc(Cl)cc1,35%
4,C[N+](C)=c1ccc2nc3c(cc(NCCCNc4cc5oc6cc(=[N+](C)C)ccc-6nc5c5ccccc45)c4ccccc43)oc-2c1,53%
5,CC(C)(C)C(=O)/C=C/c1ccc2ccccc2n1,-75%
6,CSc1ccc(/C=N/NC(N)=S)cc1,-19%
7,CN(C)c1ccc(/C=C(\C#N)c2c(F)cccc2F)cc1,-3%
8,O=C(/C=C\c1ccccc1)N1c2ccccc2CC1c1c[nH]c2ccccc12 (stereo not given),1%
9,COc1cccc(C2c3cc4c(cc3OC(Nc3ccccc3)C2C)OCO4)c1O (stereo not given),97% (active)
10,CC(/C=C/c1cccs1)=N\C(=S)NC(N)=S,-4%
11,C=C1C(=O)O[C@H]2[C@H](OC(C)=O)[C@@H](C)CCC/C(C)=C/CC[C@@]3(C)O[C@@H]3C[C@@H]12,95% (active)
12,CC(=O)O/C=C\COC(C)=O,-2%
13,Cn1cc(NC(=O)c2cc(NC(=O)CCCCCCCCC(=O)Nc3cc(C(=O)Nc4cc(C(=O)NCCC(N)N)n(C)c4)n(C)c3)cn2C)cc1C(=O)NCCC(=N)N,95% (active)
14,CCCCCCCNCCCCCC,86% (active)
15,Cc1ccc(S(=O)(=O)N(c2ccccc2-c2ccccc2)C(C)C(=O)O)cc1 (stereo not given),76% (active)
